Screening results from PubChem BioAssay.
GLP1R ag: agonists of human GLP-1 receptor; P43220; HEK293 GLP-1R CRE-luciferase, luminescence, 4-6 h; cells express a hypersensitive GLP-1R form; Potency, µM (series often up to 45.6 µM), inactives show top-dose activation, most hits filed as activators; 380,000 compounds, 0.007% hits; AID 624172; further: potency means the concentration at half of the fitted maximal effect; % of control where 0% means no effect
Target sequence (P43220 whole entry, looked up): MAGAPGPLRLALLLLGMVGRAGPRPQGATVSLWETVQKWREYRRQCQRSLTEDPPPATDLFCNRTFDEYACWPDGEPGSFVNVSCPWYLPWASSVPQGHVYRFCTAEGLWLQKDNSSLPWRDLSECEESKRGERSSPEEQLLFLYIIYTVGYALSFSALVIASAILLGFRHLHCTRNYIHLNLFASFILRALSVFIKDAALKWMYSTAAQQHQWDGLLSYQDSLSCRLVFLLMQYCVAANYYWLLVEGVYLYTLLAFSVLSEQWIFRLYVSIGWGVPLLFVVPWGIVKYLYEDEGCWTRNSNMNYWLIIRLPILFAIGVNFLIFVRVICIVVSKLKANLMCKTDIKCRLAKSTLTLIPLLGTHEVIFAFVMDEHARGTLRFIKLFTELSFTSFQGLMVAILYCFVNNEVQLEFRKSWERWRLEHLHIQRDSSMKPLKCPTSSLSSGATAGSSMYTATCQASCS
D3 ag: activates the human D3 dopamine receptor; 410,000 compounds, 0.58% hits; D3R DiscoveRx beta-arrestin cells, luminescence, 90 min; max activation, %; P35462; AID 652048; in the data active means max activation above about 30%; further: 0% is about no effect
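Agonist-mode cell screen: cells plated at 1500/well and incubated overnight at 37 °C, then exposed to library compounds for 90 min at 37 °C. Detection reagent was added for 30–60 min at room temperature, and luminescence was read.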
ClpP mod: qHTS Assay for Activators of ClpP | Potency, µM (series often up to 57.5 µM), inactives show top-dose activity change, negative = active | purified B. subtilis ClpP, FRET peptide cleavage, 20 min | ATP-dependent Clp protease proteolytic subunit (Bacillus subtilis (strain 168)), P80244 | 340,000 compounds, 1.9% hits; active means well fitted falling curve with a large enough effect; inconclusive means small, poorly fitted or top-dose-only effect; inactive means no such curve, though single readings can be large or run the other way; further: potency means the concentration at half of the fitted maximal effect; the source files actives as falling curves though it sought activators and does not explain the sign; nearly all actives have a fitted effect of over 65% in size
Target sequence (P80244 whole entry, looked up): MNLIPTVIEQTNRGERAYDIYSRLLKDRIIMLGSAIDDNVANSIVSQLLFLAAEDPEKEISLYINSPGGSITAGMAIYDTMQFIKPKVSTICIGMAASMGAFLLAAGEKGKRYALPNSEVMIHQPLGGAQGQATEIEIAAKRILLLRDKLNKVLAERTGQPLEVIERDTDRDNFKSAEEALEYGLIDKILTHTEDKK
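FRET quenching reversal measured ClpP activation: 10 microg/mL B. subtilis ClpP at pH 8 with the FRET-FV decapeptide, read at 430 nm after 320 nm excitation. The 20-min minus 0-min signal was scaled between DMSO/no-enzyme wells and ADEP (5.8 microM final).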
HEK293 tox: cytotoxicity counter-screen for GLP-1 receptor inverse agonists. HEK293 cAMP-luciferase reporter cells, luminescence, 24 h. Potency, µM (titrated, usually from 38.3 µM), for inactives: top-dose activity change, negative = inhibition, usual class: inhibitors. 410,000 compounds, 0.13% hits;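 further: loss of luciferase light is scored as toxicity; potency means the concentration at half of the fitted maximal effect; on the % scale 0 is the no-effect control and ±100 the full control effect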
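To flag toxic compounds, the library was rerun on cells for 24 hr at 37 deg C and 5% CO2. Viability-linked luminescence was captured 12 min after adding luciferase detection reagent.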
GLP1R inv ag: acts as inverse agonist at human GLP-1 receptor; P43220; HEK293 GLP-1R CRE-luciferase, luminescence, 24 h; GLP-1R form is constitutively active; Potency, µM (top dose mostly 38.3 µM), for inactives: at the highest dose activity change, negative = inhibition, actives largely listed as inhibitors; 410,000 compounds, 1.6% hits; further: potency means the concentration at half of the fitted maximal effect; on the % scale 0 is the no-effect control and ±100 the full control effect; nearly all actives have a fitted effect of over 55% in size
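Constitutively active GLP-1R drives a cAMP-responsive luciferase in stably transfected HEK293 cells; test compounds are added after overnight (12 h) attachment and left 24 hr, and signal loss in luminescence marks inhibition.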
D3 antag: blocks the human D3 dopamine receptor. D3R cells, DiscoveRx beta-arrestin luminescence, antagonist mode; stronger effect = lower value. AID 652054. P35462. max response, negative = inhibition, %. 360,000 compounds, 2.5% hits; in the data active means max response below about -50%; inconclusive means no clear call, values can overlap the other calls; further: on the % scale 0 is the no-effect control and ±100 the full control effect
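Cells expressing the human receptor were seeded at 1500 cells/well, incubated overnight at 37 degrees C in 5% CO2, then exposed to library compounds with dopamine controls for 90 minutes at 37 degrees C before luminescent detection.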
The depositor's hits bear a star; ? = inconclusive; . = not tested or not shown; [ ] = another dose, or the depositor's remark. A selection: hits, their analogues and other compounds. The true share with any hit is near 5.7%. Unless noted, the call rests on the fitted dose curve; in most records, active means well fitted curve in the direction sought with a large enough effect; inconclusive means small, poorly fitted or top-dose-only effect, or another doubt; inactive means no such curve, though single readings can be large; an effect the other way counts as inactive or inconclusive.

SMILES	GLP1R ag	D3 ag	ClpP mod	HEK293 tox	GLP1R inv ag	D3 antag
CSc1nnc2c(n1)OC(c1cccc(O)c1Cl)Nc1ccccc1-2 (centres undefined)	.	1.8	-0.7%	-3.1%	-6.8%	.
CC(C)NC(=S)N/N=C/c1ccccc1[N+](=O)[O-]	0.0%	0.5	.	13.2%	10.0%	-4.6
COc1ccc(-c2sc3ccc(OC)cc3c2-c2ccc(O)cc2)cc1	3.0%	-19.6	28.2µM*	-25.2%	?	23.4
O=C(O)c1ccc(Cl)c(S(=O)(=O)NCC2CCCO2)c1 (centres undefined)	2.5%	-2.4	2.7%	-4.0%	-1.6%	-53.7*
O[C@@H](CNC[C@H](O)[C@H]1CCc2cc(F)ccc2O1)[C@@H]1CCc2cc(F)ccc2O1	-0.9%	-19.7	.	.	.	.
Cc1[nH]n2c(=O)cc(C(C)(C)C)nc2c1-c1ccccc1	-12.4%	4.0	2.8%	?	3.55µM*	16.9
Fc1cccc(-c2cc3nc4c(c(N5CCOCC5)n3n2)CCCC4)c1	2.1%	-0.4	?	5.5%	0.0%	13.9
O=C(O)Cn1nnc(-c2ccccc2)c1COc1ccccc1	2.3%	3.5	-2.1%	9.1%	5.4%	?
CCc1cccc(NC(=O)CN(C)S(=O)(=O)c2cnc[nH]2)c1	5.4%	4.0	-2.2%	13.8%	-12.9%	-52.3*
Fc1ccc(C2Nc3cccc4cccc(c34)N2)cc1	-1.8%	-3.6	.	4.4%	-5.8%	-74.9*
Cn1c(SCc2ccc(C(F)(F)F)cc2)nc2c([nH]c3ccccc32)c1=O	.	1.5	-4.7%	3.9%	12.1%	.
COc1ccc(NC(=O)c2nnn(Cc3nc(-c4cc(OC)c(OC)c(OC)c4)oc3C)c2C)cc1Cl	0.0%	-15.8	-3.3%	0.7%	0.9%	.
CC(C)CC(=O)Nc1ccc(-c2nc3ccccc3c(=O)o2)cc1	-14.3%	-9.5	11.2µM*	-7.8%[1.53 µM]	3.3%	-9.4
CCOC(=O)N1CCN(C(=O)c2ccccc2CCc2ccccc2)CC1	12.7%	6.3	-0.9%	-7.3%	8.91µM*	-0.5
CCOC(=O)C1=C(C)NC(C)=C(C(=O)OCC)C1c1cccc([N+](=O)[O-])c1	-4.3%	-1.2	-0.7%	-11.3%	10µM*	9.3
Cc1nc(-c2ccc(C)c(N3CCN(C(=O)Nc4ccccc4C(F)(F)F)CC3)c2)no1	-4.0%	-1.3	0.8%	-1.6%	-5.9%	.
CN(CCOCCOc1ccc2ccccc2c1)Cc1ccccc1	1.1%	1.4	-0.6%	-14.7%	?	-64.1*
Brc1c(CSc2nc3ccccc3o2)nc2ncccn12	25.2%	3.0	25.1µM*	-3.0%	47.5%	-5.7
Cc1c(Cl)cccc1NC(c1ccc(F)cc1)c1nnc(-c2ccccc2)o1 (centres undefined)	.	-15.8	-2.1%	25.2%	8.91µM*	.
CC(C(=O)N1CCCc2c1c(=O)oc1ccc(O)cc21)N1CCc2ccccc2C1 (centres undefined)	9.6%	-18.6	-12.5%	-11.9%	?	-9.5
NC(=S)N=Nc1c(O)n(CCCl)c2ccc(Cl)cc12	26.3%	1.9	.	1.26µM*	?	-8.4
CCOC(=O)[C@]12CCC=C1N(Cc1ccc(Cl)cc1Cl)C(=O)[C@H](CC(=O)NCc1cccc(C(F)(F)F)c1)C2	-0.7%	2.4	-1.8%	-3.5%	11.2µM*	45.1
O=c1c([N+](=O)[O-])c(NCCN2CCCCCC2)c2ccccc2n1-c1ccccc1	2.3%	-16.3	-1.2%	-14.2%	?	-97.7*
CCc1ccc2oc(C(=O)NCCc3ccc(OC)c(OC)c3)cc(=O)c2c1	.	26.2	-1.8%	-1.5%	-11.9%	.
Cc1cccc(NC(=O)N2CC(=O)Nc3sc4c(c3C2c2ccccc2)CCCC4)c1C (centres undefined)	.	-5.4	-4.1%	-3.2%	?	.
SMILES	GLP1R ag	D3 ag	ClpP mod	HEK293 tox	GLP1R inv ag	D3 antag
C=CCc1ccc(OCCOCCN(C)C)c(OC)c1	-2.9%	-3.9	-0.2%	-9.6%	?	-70.9*
CN(Cc1ccccc1)C(=O)c1[nH]cnc1C(=O)NCc1ccccc1	-3.0%	3.0	1.9%	9.2%	17.2%	9.3
CCCCCNC(=O)c1ccc2c(=O)n(CCOC)c(=O)[nH]c2c1	-10.3%	1.5	?	-5.9%	6.7%	5.4
COc1ccc(C(CNC(=O)COc2cc(C)cc(C)c2)N2CCCCC2)cc1 (centres undefined)	.	-21.0	0.9%	1.1%	?	.
CCOC(=O)CCCNC(=O)c1cncc(O)c1	-6.2%	-8.0	31.6µM*	-5.0%	-6.2%	-17.2
Cc1c(C(=O)c2ccc(F)cc2)c2ccccn2c1CCc1ccccn1	4.0%	0.4	.	-12.0%	10µM*	10.9
Cc1ccc(S(=O)(=O)N2[C@@H](c3ccc(Cl)cc3)C(C(=O)O)=CC[C@H]2c2ccc(Cl)c(Cl)c2)cc1	-3.5%	-18.3	0.2%	-25.5%	3.55µM*	?
COc1ccc(C(C(=O)NC2CCCC2)N(C(=O)c2ccoc2C)c2ccc(C)c(C)c2)cc1 (centres undefined)	9.4%	-5.5	.	-7.5%	10µM*	9.3
Cc1ccc(NC(=O)c2cccn2-c2nnc(N3CCCCC3)s2)cc1Cl	.	-22.0	?	2.1%	?	.
CCOCCc1nn2c(=O)cc(COC(=O)c3ccc(NC(=O)c4cccs4)cc3)nc2s1	.	-14.7	-3.9%	1.1%	1.4%	.
COc1ccc(Cl)cc1NC(=O)CSc1ccc2nnc(CCNS(=O)(=O)c3ccccc3)n2n1	.	8.9	0.0%	4.7%	30.7%	.
CCOC(=O)C1CCN(C(=O)Cn2ncc3c4ccccc4n(Cc4ccccc4F)c3c2=O)CC1	.	-1.0	4.1%	-6.6%	35.2%	.
COc1ccc2c(c1)c(=O)oc1cc(OCC(=O)N3CCCC(C)C3)ccc12 (centres undefined)	4.3%	12.5	?	-16.1%	-1.4%	-3.7
COc1ccc(NC(=O)CSc2nnc3c(n2)[nH]c2ccc(S(=O)(=O)N(C)C)cc23)c(OC)c1	.	.	0.0%	.	.	.
